# Results from PubChem BioAssay AID1212 (NMMLSC, 2008).
# Unmarked numbers belong to inactive results. Calls of active or inactive are those of the source.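 How the source made its calls: active means blocks over 60% of fluorescent estradiol binding at 10 µM; inactive means the rest.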
# Target: G-protein coupled estrogen receptor 1 (Homo sapiens) (UniProt Q99527)
# Test: GPR30 competitive binders vs fluorescent estrogen, primary screen, cell-based, Cos7 GPR30-GFP, flow cytometry, 10 µM (AID 1212)
# Conditions: fluorescent estrogen competition, at 10 µM; stronger effect = higher value
Compound,outcome,inhibition
O=c1oc2cc(O)ccc2c2c1CCC2,inactive,
O=C1CC(c2ccncc2)c2cc3c(cc2N1)OCCO3 (configuration not stated),,1%
CCCc1cc(=O)oc2c(C)c(OC3CCCCC3=O)ccc12 (configuration not stated),inactive,
CCCc1c(C(=O)OCC)[nH]c2c1C(=O)CC(c1ccccc1)C2 (configuration not stated),inactive,
CC1(C)Cc2[nH]c3ccccc3c2C(C)(C)N1,inactive,
CCCCCCc1cc2c3c(c(=O)oc2cc1OCC(=O)O)CCCC3,inactive,
O=C(O)c1ccc([N+](=O)[O-])c2c1NC(c1ccccc1)C1CC=CC21 (configuration not stated),,100% (active)
O=c1oc2c(CN3CCCC3)c(O)ccc2c2c1CCC2,inactive,
CC(Nc1ccc(N2CCNCC2)cc1[N+](=O)[O-])C12CC3CC(CC(C3)C1)C2 (configuration not stated),inactive,
CCOc1cc2c(cc1OCC)C(C1CCCCC1)NCC2 (configuration not stated),inactive,
CC1(C)CC(=O)C=C(NC2CC(C)(C)NC(C)(C)C2)C1,inactive,
CC1CCCC(C)N1Cc1c(O)ccc2c3c(c(=O)oc12)CCC3 (configuration not stated),,23%
COc1ccc(NS(=O)(=O)c2ccc3c(c2)[C@H]2C=CC[C@H]2[C@@H](c2cccc(OC)c2OC)N3)cc1,,44%
CCOc1ccc(NS(=O)(=O)c2ccc3c(c2)[C@H]2C=CC[C@H]2[C@@H](c2ccc([N+](=O)[O-])cc2)N3)cc1,,55%
COc1cc([N+](=O)[O-])cc2c1NC(c1ccccc1)C1CC=CC21 (configuration not stated),,34%
C=C1c2ccc(OC)cc2NC(=O)N1c1ccccc1,inactive,
COc1ccc(C2(CNCC(N)=O)CCCC2)cc1OC,inactive,
Cc1cc(C(C)CO)cc(C(C)(C)C)c1O (configuration not stated),inactive,
CCCCCCc1cc2c3c(c(=O)oc2cc1OCC(=O)OC)CCC3,inactive,
O=C1CC(c2ccc3c(c2)OCO3)c2ccc3ccccc3c2N1 (configuration not stated),inactive,
CC1CCC2(C)c3[nH]c4ccccc4c3CCN2C1=O (configuration not stated),,2%
O=C(O)c1ccc2c(c1)C1C=CCC1C(c1cccc([N+](=O)[O-])c1)N2 (configuration not stated),,57%
CCOC(=O)COc1cc2oc(=O)c3c(c2cc1CC)CCCC3,inactive,
COc1ccc2c(c1)c1c3n2CCNC3CCC1 (configuration not stated),inactive,
CCCOc1cc(OCCC)c2c3c(c(=O)oc2c1)CCCC3,inactive,
COc1ccc(NS(=O)(=O)c2ccc3c(c2)[C@H]2C=CC[C@H]2[C@@H](c2ccc(F)cc2)N3)cc1,,56%
CCCCc1cc2c(=O)c(-c3ccccn3)coc2cc1O,,3%
